Sfp PPTase inh = inhibitors of Bacillus subtilis Sfp phosphopantetheinyl transferase | Q9F4F7 | Biochemical Sfp PPTase activity, qHTS | Potency, µM, actives largely listed as inhibitors | actives 3.5% (n = 310,000);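 further: the enzyme is Sfp with the accession as filed and its product quenches rhodamine fluorescence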
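Compounds were incubated with enzyme (final 15 nM) for 15 min at room temperature before substrate addition started the reaction. Fluorescence at 525 nm excitation, 598 nm emission was recorded immediately and after 30 minutes.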
PLK1 PBD inh = PLK1 (human) polo-box domain binding inhibition; Plk1 PBD binding of FITC phosphopeptide, fluorescence polarization; Potency, µM, hits mostly inhibitors; actives 2.8% (n = 360,000); AID 720504; further: series mostly up to about 57 µM; nearly all actives have a fitted effect of over 65% in size
ALDH1A1 block = inhibitors of human aldehyde dehydrogenase 1A1. Potency, µM (doses to about 75.3 µM), usual class: inhibitors. actives 7.3% (n = 220,000). Purified ALDH1A1, NADH fluorescence, propionaldehyde substrate. P00352; active means well fitted inhibition curve with a large enough effect, not every such curve was filed as active; inconclusive means small, poorly fitted or top-dose-only effect, or another doubt; inactive means no such curve, though single readings can be large or run the other way
Target sequence (P00352 whole entry, looked up): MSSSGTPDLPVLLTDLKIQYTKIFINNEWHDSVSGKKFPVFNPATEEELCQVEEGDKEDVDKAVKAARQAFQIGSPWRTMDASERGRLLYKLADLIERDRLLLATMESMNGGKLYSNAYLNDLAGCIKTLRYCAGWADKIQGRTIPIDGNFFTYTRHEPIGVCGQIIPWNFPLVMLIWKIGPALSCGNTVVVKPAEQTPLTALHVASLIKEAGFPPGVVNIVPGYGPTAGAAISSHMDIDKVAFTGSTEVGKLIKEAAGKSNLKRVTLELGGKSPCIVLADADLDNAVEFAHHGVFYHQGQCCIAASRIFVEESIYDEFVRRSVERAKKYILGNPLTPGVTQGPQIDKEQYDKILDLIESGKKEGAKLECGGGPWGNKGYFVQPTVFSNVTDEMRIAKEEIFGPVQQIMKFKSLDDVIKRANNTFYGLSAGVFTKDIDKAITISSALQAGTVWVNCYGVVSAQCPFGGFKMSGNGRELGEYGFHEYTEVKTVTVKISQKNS
VP16 counter = inhibits Gal4-VP16 luciferase reporter, ROR gamma counter-screen; Drosophila S2 Gal4-VP16 UAS-luciferase, luminescence, 20 h; Potency, µM (doses to about 53.6 µM), most hits filed as inhibitors; actives 3.5% (n = 310,000); AID 2546;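 further: Gal4-VP16 expression switched on by copper sulfate through the metallothionein promoter; nearly all actives have a fitted effect of over 50% in size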
RORgamma inh = blocks mouse ROR gamma transcriptional activity; P51450; Drosophila S2 Gal4-RORgamma UAS-luciferase reporter, 20 h; Potency, µM (series often up to 53.6 µM), usual class: inhibitors; actives 5.4% (n = 310,000); AID 2551; further: nearly all actives have a fitted effect of over 60% in size
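Read-out: Photinus luciferase luminescence; inhibitors lower reporter signal. Insect Schneider cells with Gal4-ROR gamma fusion under metallothionein promoter, UAS reporter; 700 uM final copper sulfate induction, 20 hr, ambient temperature.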
A number is an active result; . = inactive; ? = inconclusive; / = not tested or not shown; [ ] = dose if it differs, or a comment. In the library only some 12% were active in any assay of this set; here they are far more common. Unless noted, the call rests on the fitted dose curve; in most records, active means well fitted curve in the direction sought with a large enough effect; inconclusive means small, poorly fitted or top-dose-only effect, or another doubt; inactive means no such curve, though single readings can be large; an effect the other way counts as inactive or inconclusive.

SMILES | Sfp PPTase inh | PLK1 PBD inh | ALDH1A1 block | VP16 counter | RORgamma inh
COc1ccc(-n2c(C)cc(C(=O)CCl)c2C)cc1 | . | ? | 0.316µM | ? | 12.6µM
CCCCn1nc(C(=O)Nc2nc3c(s2)CCCC3)c2ccccc2c1=O | . | . | ? | ? | 11.2µM
CC(C)(C)NC(=O)C(c1ccncc1)n1c(-c2ccc(C(F)(F)F)cc2)nc2ccccc21 (stereo not given) | / | . | / | / | /
COc1cccc(C(=O)NC(=S)Nc2ccc(N3CCCC3)cc2)c1 | . | . | 9.5µM | 8.9µM | 2µM
CCn1nc(C)c(CNC(=O)c2ccc(OC3CCN(Cc4ccccn4)CC3)cc2)c1C | . | . | / | 7.1µM | .
CCN(CC)c1ccc(CNc2ccc(Br)cn2)cc1 | . | . | 7.08µM | . | .
O=C(/C=C/c1ccccc1)Nc1ccc2c(c1)OCCO2 | . | . | ? | 13µM | 10µM
CCn1nnc(NC(=O)CSc2ccc(Cl)cc2)n1 | . | 27µM | . | . | .
Cc1ccc(C2=NN(S(C)(=O)=O)C(c3cccs3)C2)cc1 (stereo not given) | . | . | . | ? | .
N#CCC(=O)Nc1ccc(C(=O)Nc2cccc(S(=O)(=O)N3CCCC3)c2)cc1 | / | . | / | / | /
COc1ccc(-c2csc(NC(=O)c3c(C)noc3C)n2)cc1OC | / | . | / | / | /
CCNc1ncc2nc(CCc3ccccc3)c(=O)n(C[C@H]3CCCO3)c2n1 | . | / | ? | . | .
CCn1c(-c2ccco2)nc2ccccc21 | 40µM | . | ? | / | .[0.365 µM]
CCCC(=O)N1CCN(c2ccc(NC(=O)c3ccc(OCC)c([N+](=O)[O-])c3)cc2)CC1 | . | . | . | . | .
CCCn1c(=O)c(C(=O)Nc2cccc(C)c2)c(O)c2ccccc21 | . | . | / | 12.6µM | ?
Nc1c(Cl)ncnc1N/N=C/c1cccc(O)c1 | 56µM | . | / | . | .
COc1ccccc1CNc1ncnc2ccc(-c3ccc(N(C)C)cc3)cc12 | ? | / | ? | . | .
Cc1cc(C)nc(SCC(=O)c2ccc(O)cc2O)n1 | 44.7µM | . | . | ? | .
COc1ccc(C2CC(c3ccccc3)n3nc(NC(=O)c4cccs4)nc3N2)cc1 (stereo not given) | . | . | ? | 5µM | 3.5µM
COCCNC(=O)c1ccc(C2SCC(=O)N2Cc2ccco2)cc1 (stereo not given) | 11.2µM | . | 10µM | . | .
COc1ccccc1C(=O)NNC1CC(=O)N(c2ccc3c(c2)OCCO3)C1=O (stereo not given) | . | . | . | . | .
COc1cc2nc(CCc3ccccc3)oc(=O)c2cc1OC | . | . | . | . | .
O=C(NCCc1ccc(Cl)cc1)C1CCCN1C(=O)Nc1ccccc1 (stereo not given) | . | . | / | . | .
CC1CCN(C(=O)COC(=O)c2ccccc2NCCO)CC1 | / | . | / | / | /
CC1=CC(=O)N(c2ccn(C)n2)C1=O | . | . | . | 13µM | 14µM
SMILES | Sfp PPTase inh | PLK1 PBD inh | ALDH1A1 block | VP16 counter | RORgamma inh
Cc1ccc(C)c(N2C(=N)S/C(=C\c3ccc(-c4ccccc4C(=O)O)o3)C2=O)c1 | . | ? | ? | . | .
C=CCN(C(=O)CSc1nc2c(sc3ccccc32)c(=O)n1CCN(CC)CC)c1ccccc1 | 50µM | . | ? | ? | ?
CCN(C(=O)COC(=O)c1cncc(Br)c1)C1CCS(=O)(=O)C1 (stereo not given) | . | . | . | .[10 µM] | .
COc1cc(/C=C2/C(=O)NN(c3cccc(Cl)c3)C2=O)cc(OC)c1O | . | . | / | . | .
CC(C)[C@](N)(C(=O)O)c1ccccc1 | / | / | .[13.5 µM] | / | /
Cc1ccccc1N1C(=O)CSC1=C(C#N)C#N | . | . | 3.55µM | . | ?
CC(C)C[C@H](NC(=O)c1nc[nH]c1C(=O)N1CCN(c2ccccc2)CC1)C(=O)OC(C)(C)C | . | . | / | ? | 13µM
C[C@@H](C(=O)Nc1ccc2ccccc2c1)[C@H]1C[C@]1(C)[C@H](NC(=O)c1cnccn1)c1ccccc1 | . | . | 11.2µM | . | ?
Nc1ccc2nc(-c3cc(Cl)c(N)c(Cl)c3)[nH]c2c1 | ? | 24µM | ? | . | .
CCC(C)Sc1nc2c(c(=O)[nH]c(=O)n2C)n1CCc1ccccc1 (stereo not given) | . | . | ? | . | .
CCn1c(=O)cc(OCC(=O)N2CCN(C(=O)c3ccco3)CC2)c2ccccc21 | . | . | 18µM | . | .
COC(=O)C[C@@H]1C[C@H]2c3cc(NS(C)(=O)=O)ccc3O[C@H]2[C@H](CO)O1 | / | . | / | / | /
CNc1cncc(-c2ccc(OCCCN(C)C)nc2)n1 | / | . | / | / | /
CC(C)(C)n1nnnc1C(c1cccs1)N1CCCC2(CCCCC2)C1 (stereo not given) | . | . | . | ? | .
Cc1ccccc1CNC(=O)C1CCC(=O)N(CC2CCCCC2)C1 (stereo not given) | . | . | / | . | .
COc1ccc(-c2cn3cc(C)ccc3n2)cc1F | . | 9.5µM | ? | 4µM | 2µM
Nn1c(SCC(=O)Nc2cccnc2Cl)nnc1-c1ccccc1 | / | 4.7µM | / | / | /
CCN(CC)C(=O)c1sc2nc(-c3ccccn3)[nH]c(=O)c2c1C | / | . | / | / | /
Cc1c(C(=O)NC2CCCc3ccccc32)oc2ccccc12 (stereo not given) | . | . | . | . | 4.5µM
COc1cc(/C=N/n2c(COc3ccccc3)n[nH]c2=S)cc(Br)c1O | ? | . | / | . | .
O=C1/C(=C\c2cccs2)N=C(c2cccs2)N1Nc1ccccc1 | . | . | 14µM | . | .
O=C(Nc1ccc(Oc2ccc(NC(=O)c3ccco3)c(NC(=O)c3ccco3)c2)cc1)c1ccco1 | . | . | . | . | .
COc1cccc(C2=CC(c3ccc(C)cc3)n3ncnc3N2)c1 (stereo not given) | . | / | ? | . | .
C=CCC[C@H](CCCCC)OC(=O)/C=C/[C@@H](O)[C@H](O)C[C@H](O)CC=C | / | . | / | / | /
CCCCn1nnnc1C(c1cc2ccccc2o1)N1CCN(c2cc(C)nc3ccccc23)CC1 (stereo not given) | / | . | / | / | /
SMILES | Sfp PPTase inh | PLK1 PBD inh | ALDH1A1 block | VP16 counter | RORgamma inh
Cc1ccc(C)c(NC(=S)N/N=C2/CCCCc3ccccc32)c1 | . | . | ? | 6.3µM | 1.6µM
CC(=O)Nc1ccc(-c2ccnc3c2CC(C)(C(=O)NCc2ccco2)O3)cc1 (stereo not given) | / | . | / | / | /
Cc1ccc(F)cc1CNC(=O)C1CCC(=O)N(CCCN2CCCC2=O)C1 (stereo not given) | . | . | / | . | .
C=CCC1(CC=C)CCCN1C(=O)c1cc(COc2cccc(C(F)(F)F)c2)on1 | . | . | / | 12.6µM | .
COc1ccc(-n2c(=O)c(-c3cc(F)cc(F)c3)nc3cncnc32)cc1 | . | / | . | . | .
C=CC1=C2C=C(C3CC3)N(Cc3ccc4c(c3)OCO4)C=C2C(=O)C(C)(OC(=O)c2ccco2)C1=O (stereo not given) | . | / | .[13.5 µM] | / | /
CC(C)(C)C(=O)CSc1ccc(S(=O)(=O)N2CCN(Cc3ccccc3)CC2)cn1 | / | . | / | / | /

Screening data (PubChem BioAssay)
